Shown are actives, neighbours in structure and some others; about 0.79% of the full set was active somewhere.
WNV protease inh: blocks West Nile virus NS2B-NS3 protease activity; AID 577; P06935; WNV NS2B-NS3 protease, fluorogenic substrate Ex360/Em465; hits give low values; actives 0.18% (n = 65,000); z-score (concentration not given with the values); in the data active means z-score below about -3
PKA inh: blocks human protein kinase A activity. P17612. PKA Kemptide phosphorylation, Kinase-Glo ATP luminescence. inhibition, % at 6 µM. actives 0.1% (n = 65,000);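 active means inhibition above the screen-wide mean inhibition plus 3 SD, cut at about 21% in these data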
ROCK2 inh: inhibitors of human Rho kinase 2 | O75116 | inhibition, % at 6 µM | purified ROCK2, Kinase-Glo ATP depletion luminescence | actives 0.35% (n = 60,000);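 active means inhibition above the screen-wide mean inhibition plus 3 SD, cut at about 18% in these data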
E coli RNAP: blocks E. coli RNA polymerase transcription; P0A8V2; inhibition, %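 (tested at 10 µM)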; fluorescence transcription assay; actives 0.2% (n = 62,000); in the data active means inhibition above about 20%
MMP-13 inhibitor: MMP13 (human) collagenase inhibition | P45452 | actives 0.07% (n = 65,000) | inhibition, % at 4 µM | MMP-13 fTHP FRET cleavage, Mca fluorescence;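 active means inhibition above the mean of compound-free control plate wells plus 3 SD, cut at about 14% in these data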
Hsp90 inh: displaces geldanamycin probe from tumor Hsp90 | P07900 | NCI-N417 lysate Hsp90, Cy3B-geldanamycin FP displacement | inhibition, % at 30 µM | actives 0.35% (n = 64,000) | AID 429;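 active means inhibition above 50%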
Each line names hits and unclear results; the compound was inactive in the other large screens.

CCc1ccc(OC)c(S(=O)(=O)NCCOc2ccccc2)c1	none
O=C(c1ccco1)N(CCCN1CCOCC1)c1nc(-c2ccc(F)cc2)cs1	none
CC(Cc1ccc(O)c(O)c1)C(C)Cc1ccc(O)c(O)c1 (stereo not drawn)	E coli RNAP 51, Hsp90 inh 103
Clc1ccccc1-c1nnc2sc(-c3ccncc3)nn12	ROCK2 inh 23
CCn1cc(C(=O)Nc2cccc(C(=O)OC)c2)c(=O)c2ccc(C)nc21	WNV protease inh -6.17
CNc1nc(OC)nc(N2CCOCC2)n1	none
C=CCSc1nnc(-c2ccc(Cl)cc2Cl)o1	none
Cc1cc(NC(=O)CSc2nc(-c3ccc(F)cc3)cs2)no1	none
CN(Cc1ccccc1)C(=O)c1ccc2c(c1)OCO2	none (no result: ROCK2 inh)
COCc1cc(C)nc(SCC(=O)c2ccc(O)c(O)c2)c1C#N	none
COc1nc(N)nc(N2CCOCC2)n1	MMP-13 inhibitor 14.7
OCC#CCSc1nnc(-c2ccc(Br)cc2)o1	E coli RNAP 40
c1coc(-c2nc(-c3ccco3)c(-c3ccco3)nc2-c2ccco2)c1	E coli RNAP 22.9 (no result: ROCK2 inh, Hsp90 inh)
CC(C)OC(=O)CSc1nc2ccccc2s1	Hsp90 inh 93
C[C@H](Cc1ccc(O)c(O)c1)[C@@H](C)Cc1ccc(O)c(O)c1	Hsp90 inh 98 (no result: WNV protease inh, PKA inh, ROCK2 inh, E coli RNAP, MMP-13 inhibitor)
CC(=O)c1cccc(NC(=O)C2CCCC2)c1	none (no result: PKA inh, ROCK2 inh, MMP-13 inhibitor, Hsp90 inh)
CCc1nc(N)c(C#N)c(-c2ccncc2)c1C	none
Cc1c(N=CC=Nc2c(C)n(C)n(-c3ccccc3)c2=O)c(=O)n(-c2ccccc2)n1C	none (no result: E coli RNAP)
CC1Cn2c(nnc2-c2cccc(N)c2)S1 (stereo not drawn)	none
Clc1ccc(-c2nn3c(-c4ccncc4)nnc3s2)c(Cl)c1	none
Nc1c(S(=O)(=O)c2cccc(Cl)c2)c2nc3ccccc3nc2n1/N=C/c1ccc(O)c(O)c1	PKA inh 30.8, Hsp90 inh 58.7
CCOc1ccc(OCC)c(NC(=O)C2CCCN(S(=O)(=O)c3cccs3)C2)c1 (stereo not drawn)	none
O=C(CCCOc1ccccc1)Nc1ccncc1	PKA inh 30.2, ROCK2 inh 33.1
O=C(O)CCC(NS(=O)(=O)c1ccc(-c2ccccc2)cc1)C(=O)O (stereo not drawn)	MMP-13 inhibitor 50.5 (no result: ROCK2 inh)
Oc1ccc(-c2nc(-c3ccc(O)c(O)c3)cs2)cc1	Hsp90 inh 99
Fc1cc2nc(-c3ccncc3)[nH]c2cc1F	PKA inh 24 (no result: ROCK2 inh, Hsp90 inh)
CC(NS(=O)(=O)c1ccc(F)cc1)C(c1cccs1)N1CCN(C)CC1 (stereo not drawn)	E coli RNAP 21.5 (no result: ROCK2 inh)
CCCCc1ccc(NC(=O)C2CCN(S(C)(=O)=O)CC2)cc1	none
Cn1c(C(=O)N2CCCC(C(=O)N3CCN(C(=O)c4ccco4)CC3)C2)cc2sccc21 (stereo not drawn)	ROCK2 inh 84
CNc1nc2sc3c(c2c(=O)n1C)CC(C)(C)SC3	WNV protease inh -7.01
O=C(Nc1ccc(Cc2ccncc2)cc1)c1ccc(S(=O)(=O)N2CCOCC2)cc1	none
CC1(C)Cc2c(sc3ncn4nc(-c5ccco5)nc4c23)CO1	none
O=C(CN1C(=O)c2ccccc2S1(=O)=O)NCCSCc1ccco1	none (no result: E coli RNAP)
Cn1c(=O)c2c(ncn2CC(=O)NCc2cccnc2)n(C)c1=O	none
Cc1c(C(=O)N2CCCCC2)sc(NC(=O)C2CC2)c1C#N	none
COc1cccc2c1C(=O)c1c(O)c3c(c(O)c1C2=O)C[C@@](O)(C(C)=O)C[C@@H]3O[C@H]1C[C@H](N)[C@H](O)[C@H](C)O1	Hsp90 inh 79.6
Cc1cc(N2CCOCC2)c2c(N)c(C)cc(C)c2n1	ROCK2 inh 18.8
O=C1c2ccccc2C(Nc2ccc3c(c2)OCO3)N1Cc1ccc2c(c1)OCO2 (stereo not drawn)	Hsp90 inh 51
Oc1ccc(-c2nc3ncccn3c2Nc2ccc3c(c2)OCO3)cc1	none (no result: ROCK2 inh)
COc1ccc(-n2c(COc3cccc(C)c3)nnc2SCC(=O)NCc2ccco2)cc1	E coli RNAP 22
O=C1c2ccccc2-c2onc3ccc(NCCCn4ccnc4)c1c23	Hsp90 inh 140
N#CCSc1nc2ccc(N3CCCCC3)cc2c(=O)n1Cc1ccccc1	none (no result: ROCK2 inh)
COC(=O)CN1C(=O)C2(OCCCO2)c2cc(Br)ccc21	none
O=C(Nc1ccccc1)c1ccccc1O	none
O=C(c1sc2ccccc2c1Cl)N(Cc1ccco1)C1CCS(=O)(=O)C1 (stereo not drawn)	Hsp90 inh 54.3
Cc1ccc(-c2nnc(-c3cccc(Br)c3)o2)cc1	none
N#C/C(=C\c1ccc(O)c(O)c1)C(=O)Nc1ccccc1	Hsp90 inh 83.2 (no result: WNV protease inh, PKA inh, ROCK2 inh, E coli RNAP, MMP-13 inhibitor)
O=C(NCc1nc2ccccc2[nH]1)c1ccco1	E coli RNAP 25
CC(C)OC(=O)c1cccc(C(=O)O)n1	none
CCOc1cc(C(=O)Nc2c3c(nn2C(C)(C)C)CS(=O)C3)cc(OCC)c1OCC (stereo not drawn)	none
N#C/C(=C\c1ccc(O)c(O)c1)C(=O)NCCCNC(=O)/C(C#N)=C/c1ccc(O)c(O)c1	Hsp90 inh 81.0 (no result: WNV protease inh, PKA inh, ROCK2 inh, E coli RNAP, MMP-13 inhibitor)
CSc1nsc(SCc2cnc(C)nc2N)n1	none
CCC(C)(C(=O)NC1CCCCC1)N(Cc1ccco1)C(=O)CNC(=O)c1ccccc1 (stereo not drawn)	none (no result: ROCK2 inh, Hsp90 inh)
C[C@@H](NC(=O)/C(C#N)=C/c1ccc(O)c(O)c1)c1ccccc1	Hsp90 inh 77.1 (no result: WNV protease inh, PKA inh, ROCK2 inh, E coli RNAP, MMP-13 inhibitor)
O=C(NCc1ccc2c(c1)OCO2)c1cccc(C(=O)NCc2ccc3c(c2)OCO3)c1	MMP-13 inhibitor 21
CN(C)c1ccc(-c2nn3c(-c4ccccc4Cl)nnc3s2)cc1	none
Cc1cc(Nc2ccc(F)cc2)n2nc(C)nc2n1	E coli RNAP 22
CC(=O)OC(C#CCN1CCOCC1)c1ccccc1 (stereo not drawn)	none (no result: PKA inh, ROCK2 inh, MMP-13 inhibitor, Hsp90 inh)
CCc1nc(N)c(C#N)c(-c2cccn2C)c1C	WNV protease inh -6.8 (no result: E coli RNAP)
c1csc(-c2csc(-c3cccs3)n2)c1	none
O=C(O)CCCC(=O)Nc1ccn(-c2ccccc2)n1	none
COc1ccc(C(=O)CSc2nnc(-c3ccc(C)cc3)o2)cc1	WNV protease inh -4.1
O=c1c(O)c(-c2cc(O)c(O)c(O)c2)oc2cc(O)cc(O)c12	Hsp90 inh 100.0 (no result: WNV protease inh, PKA inh, ROCK2 inh, E coli RNAP, MMP-13 inhibitor)
Cc1nnc(SCCn2c(N3CC(C)CC(C)C3)nc3c2c(=O)n(C)c(=O)n3C)s1 (stereo not drawn)	Hsp90 inh 68.2
O=C(NCc1ccc2c(c1)OCO2)c1cccnc1	none
CCN(CC)CCNC(=O)CCCCn1c(=S)[nH]c2c([nH]c3ccc(OC)cc32)c1=O	ROCK2 inh 30
CCCCCCCC/C=C\CCCCCCCC(=O)NCCc1ccc(O)c(O)c1	Hsp90 inh 84 (no result: WNV protease inh, PKA inh, ROCK2 inh, E coli RNAP, MMP-13 inhibitor)
CCc1cc2c(=O)[nH]cnc2s1	PKA inh 23.4, ROCK2 inh 50.8
COc1ccc(C2C(C(C)=O)=C(C)N=c3s/c(=C\c4ccco4)c(=O)n32)c(OC)c1 (stereo not drawn)	none (no result: E coli RNAP)
CCOC(=O)c1c(C)oc2c1c(C=NCC1CCCO1)c(O)c1ccccc12 (stereo not drawn)	Hsp90 inh 64
CC1=CC(C#N)(C#N)C(C#N)(C#N)C(c2ccccc2)N1 (stereo not drawn)	Hsp90 inh 51
